Reference: PubChem BioAssay (NCATS)
Values joined by “and” are separate entries in the source; they are usually repeats but may differ in a detail not shown here. Equal entries are not always repeated. Records with an inconclusive call do not appear. A call without a number means that no potency is given here. Unmarked numbers belong to inactive results. Active and inactive are the calls of the source. Calls follow the shape of the dose curve; as a rule, active = well fitted curve in the direction sought with a large enough effect; inconclusive = small, poorly fitted or top-dose-only effect, or another doubt; inactive = no such curve, though single readings can be large; an effect the other way counts as inactive or inconclusive.

Legend:
[1] = Quantitative highthroughput screen to assess conditional lethalithy of NOMO1 cells grown in RPMI1640 with untreated serum (RPMI+s) (AID 1963876); also: nearly all actives have a fitted effect of over 35% in size; also: potency is read from the fitted curve at half-maximal effect
How it was run: (§1)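 Each medium arm—HPLM with 10% dialyzed FBS, or RPMI1640 with 5 mM glucose and 10% untreated or dialyzed FBS—was screened against an 11-point, 3-fold compound titration for 48 h at 37 °C, with CellTiter-Glo luminescence as endpoint.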

[2] = Quantitative highthroughput screen to assess conditional lethalithy of NOMO1 cells grown in RPMI1640 with dialyzed fetal bovine serum (RPMI+ds) (AID 1963877); also: nearly all actives have a fitted effect of over 30% in size; also: potency is read from the fitted curve at half-maximal effect; as to viability: series mostly up to about 46 µM
How it was run: as §1

[3] = Quantitative highthroughput screen to assess conditional lethalithy of NOMO1 cells grown in Human Plasma-Like Medium with dialyzed fetal bovine serum (HPLM+ds) (AID 1963878); also: nearly all actives have a fitted effect of over 35% in size; also: potency is read from the fitted curve at half-maximal effect
How it was run: as §1

[4] = Quantitative highthroughput screen to assess conditional lethalithy of P12 Ichikawa cells grown in Human Plasma-Like Medium with dialyzed fetal bovine serum (HPLM+ds) (AID 1963879); details: Potency: viability; also: nearly all actives have a fitted effect of over 35% in size; also: potency is read from the fitted curve at half-maximal effect; as to viability: series mostly up to about 46 µM
How it was run: as §1

[5] = Quantitative highthroughput screen to assess conditional lethalithy of P12 Ichikawa cells grown in RPMI1640 with untreated serum (RPMI+s) (AID 1963881); details: Potency: viability; also: nearly all actives have a fitted effect of over 35% in size; also: potency is read from the fitted curve at half-maximal effect; as to viability: series mostly up to about 46 µM
How it was run: as §1

[6] = Quantitative highthroughput screen to assess conditional lethalithy of SEM cells grown in Human Plasma-Like Medium with dialyzed fetal bovine serum (HPLM+ds) (AID 1963882); also: nearly all actives have a fitted effect of over 35% in size; also: potency is read from the fitted curve at half-maximal effect; as to viability: series mostly up to about 46 µM
How it was run: as §1

[7] = Quantitative highthroughput screen to assess conditional lethalithy of SEM cells grown in RPMI1640 with dialyzed fetal bovine serum (RPMI+ds) (AID 1963884); also: nearly all actives have a fitted effect of over 35% in size; also: potency is read from the fitted curve at half-maximal effect; as to viability: series mostly up to about 46 µM
How it was run: as §1

[8] = Cellular viability qHTS for adrenocortical cancer (ACC) cell line SW-13 (AID 1963989); details: SW-13 ACC cells viability, CellTiter-Glo, 48 h; activity (max response): hits give low values; also: nearly all actives have a fitted effect of over 65% in size; also: potency is read from the fitted curve at half-maximal effect;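 as to activity (max response): cells grown in serum-free medium with ITS supplement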
How it was run: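 IC50 and maximal-response values come from four-parameter logistic fits of titration data. SW-13 cells in serum-free medium received compounds (up to 46 uM final) for 48 h before CellTiter-Glo luminescence.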

[9] = Cellular viability qHTS for adrenocortical cancer (ACC) cell line NCI-H295R (AID 1963990); also: nearly all actives have a fitted effect of over 60% in size; also: potency is read from the fitted curve at half-maximal effect
How it was run: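 Adrenocortical carcinoma cells, suspended at 300 000 cells/mL in serum-free DMEM plus ITS, rested overnight before pin transfer of compound. After two days' incubation, ATP-dependent luminescence was recorded and curve-fitted.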

[10] = Quantitative highthroughput screen to assess conditional lethalithy of SEM cells grown in RPMI1640 with unreated serum (RPMI+s) (AID 1963883); also: nearly all actives have a fitted effect of over 35% in size; also: potency is read from the fitted curve at half-maximal effect
How it was run: as §1

[11] = Quantitative highthroughput screen to assess conditional lethalithy of P12 Ichikawa cells grown in RPMI1640 with dialyzed fetal bovine serum (RPMI+ds) (AID 1963880); details: Potency: P12-Ichikawa viability; also: nearly all actives have a fitted effect of over 35% in size
How it was run: as §1

SMILES | Potency [1] | Potency [2] | Potency [3] | Potency [4] | Potency [5] | Potency [6] | Potency [7] | activity (max response) [8] | Potency [9] | Potency [10] | Potency [11] | Potency [8]
O=NN(CCCl)C(=O)NCCCl | inactive | inactive | inactive | inactive | inactive | inactive | inactive | 15.2% | inactive | – | – | –
Nc1nc(=O)n([C@H]2CSC(CO)O2)cc1F (some centres not stated) | inactive | inactive | inactive | inactive | inactive | – | – | – | – | inactive | – | –
Cn1cc(C=C2C(=O)Nc3cccnc32)c2ccccc21 | 7.43 µM (active) | 9.35 µM (active) | inactive | 9.35 µM (active) | 23.5 µM (active) | – | – | – | – | – | – | –
O=C(C=CC#Cc1cccc(NS(=O)(=O)c2ccccc2)c1)NO | 3.72 µM (active) | 3.32 µM (active) | 3.32 µM (active) | 2.35 µM (active) | 2.09 µM (active) | 2.64 µM (active) | 2.35 µM (active) | – | – | 2.96 µM (active) | – | –
NC(=O)c1ccc(I)c([N+](=O)[O-])c1 | inactive | inactive | inactive | inactive | inactive | – | inactive | 11.3% | – | inactive | – | –
CC(C(C)N1CC(=O)NC(=O)C1)N1CC(=O)NC(=O)C1 (configuration not stated) | inactive | inactive | inactive | 13.2 µM (active) | 1.66 µM (active) | – | – | 12.5% | inactive | – | – | –
COc1ccccc1N1CCN(CCN(C(=O)C2CCCCC2)c2ccccn2)CC1 | inactive | inactive | inactive | inactive | inactive | inactive | inactive | – | – | inactive | – | –
C#CCN(C)CC1=Cc2ccccc2Oc2ccccc21 | inactive | inactive | inactive | inactive | inactive | – | – | 0.599% | inactive | – | – | –
Cc1oncc1C(=O)Nc1ccc(C(F)(F)F)cc1 | inactive | inactive | inactive | inactive | – | inactive | – | -12.3% and -17.5% | inactive | inactive | – | –
CCCCN1CCC(CNC(=O)c2c3n(c4ccccc24)CCCO3)CC1 | inactive | inactive | inactive | 18.7 µM (active) | 16.6 µM (active) | – | inactive | – | – | inactive | – | –
CC(=O)N1CCN(c2ccc(OCc3nn(C)c(C)c3-c3cccc4c(CCCOc5cccc6ccccc56)c(C(=O)O)n(Cc5cccnc5)c34)cc2)CC1 | 1.66 µM (active) | 2.64 µM (active) | 2.35 µM (active) | 10.5 µM (active) | 10.5 µM (active) | inactive | inactive | – | – | – | – | –
C[C@]12CCC3c4ccc(O)cc4CCC3C1CCC2=O (some centres not stated) | inactive | inactive | inactive | inactive | inactive | – | – | -21% | inactive | inactive | – | –
CCCNS(=O)(=O)Nc1ncnc(OCCOc2ncc(Br)cn2)c1-c1ccc(Br)cc1 | inactive | inactive | inactive | inactive | – | inactive | – | – | inactive | – | inactive | –
N#CC(c1ccnc(NCCc2cccnc2)n1)c1nc2ccccc2s1 (configuration not stated) | inactive | inactive | inactive | inactive | – | – | inactive | – | – | inactive | – | 25.1 µM (active)
O=C(C=Cc1cccnc1)NCCCCC1CCN(C(=O)c2ccccc2)CC1 | 0.0059 µM (active) | 0.0033 µM (active) | 0.0026 µM (active) | 0.003 µM (active) | 0.0047 µM (active) | – | 0.0019 µM (active) | – | – | 0.0026 µM (active) | – | –
C=CC[N+]1([C@H]2C[C@H]3[C@@H]4CC[C@H]5C[C@H](O)[C@@H](N6CCOCC6)C[C@]5(C)[C@@H]4CC[C@]3(C)[C@H]2OC(C)=O)CCCC1 | inactive | inactive | inactive | inactive | inactive | inactive | inactive | – | – | inactive | – | –
O=Nc1c(-c2c(O)[nH]c3cc(Br)ccc23)[nH]c2ccccc12 | 14.8 µM (active) | 10.5 µM (active) | 5.9 µM (active) | 4.18 µM (active) | – | 0.833 µM (active) | 0.833 µM (active) | – | 10 µM (active) | 0.743 µM (active) | – | 11.2 µM (active)
COc1cc(OC)cc(-c2ccc3ncc4ccc(=O)n(-c5ccc(N6CCNCC6)c(C(F)(F)F)c5)c4c3c2)c1 | inactive | 8.33 µM (active) | 14.8 µM (active) | 10.5 µM (active) | – | 14.8 µM (active) | – | – | – | 16.6 µM (active) | – | –
CN(N=O)C(=O)N[C@H]1C(O)OC(CO)[C@@H](O)[C@H]1O (some centres not stated) | inactive | inactive | inactive | – | inactive | – | – | – | – | – | inactive | –
